Screening data: PubChem, National Center for Advancing Translational Sciences (NCATS)
The list is not random: actives were taken first. Their share in the collection is about 12%.
NS1 function inh – influenza NS1 inhibition | Potency, µM (doses to about 46.1 µM), inactives show at the highest dose activity, positive = more growth | actives 0.4% (n = 270,000); calls by dose curve; note: actives are rising curves; nearly all actives have a fitted effect of over 50% in size
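Read-out: OD600 growth recovery of NS1-expressing budding yeast. Cells grown overnight at 30C in -URA glucose medium, washed, resuspended and diluted 1:100 in 2% galactose assay medium, pH 6.0. Same strain lacking NS1 served as positive control.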
SARS PLP yeast – blocks SARS-CoV papain-like protease in a yeast assay; actives 0.19% (n = 330,000); S. cerevisiae expressing SARS-CoV PLpro, growth rescue; AID 485353; Potency, µM (titrated, usually from 32.9 µM), for the others: at the top dose activity, positive = growth rescue, hits mostly activators; calls by dose curve; note: 0% is about no effect; nearly all actives have a fitted effect of over 55% in size
Pf growth 48h – P. falciparum growth inhibition at 48 hours (one generation); P. falciparum luciferase growth in erythrocytes, 48 h; Potency, µM (series often up to 28.7 µM), for inactives: at the top dose activity change, negative = inhibition, most hits filed as inhibitors; actives 5.9% (n = 310,000); note: % is set by controls: 0 for no effect and ±100 for the full control effect
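Read-out is firefly luciferase luminescence from an integrated reporter in P. falciparum, so falling signal marks reduced parasite growth. Infected erythrocytes were at 2% hematocrit and 0.1% parasitemia (final) in Albumax-supplemented RPMI 1640.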
AMA1-RON2 inh – AMA1-RON2 (P. falciparum) interaction inhibition. AlphaScreen AMA1-biotinylated RON2 peptide binding. actives 0.2% (n = 360,000). Potency, µM (series often up to 58.2 µM), inactives show at the top dose activity change, negative = inhibition, actives largely listed as inhibitors;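 note: 0% = vehicle wells and -100% = peptide control; nearly all actives have a fitted effect of over 45% in size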
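AMA1 (3D7) with his tag at 25 nM final met compounds first, then biotinylated RON2 peptide at 25 nM; detection used donor plus acceptor beads, 10 µg/mL apiece, read by AlphaScreen after 30 min at room temperature.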
Pf growth 96h – inhibits malaria parasite growth, 96 h. AID 504834. actives 6.9% (n = 320,000). Potency, µM (series often up to 28.7 µM), for the others: at the top dose activity change, negative = inhibition, most hits filed as inhibitors. P. falciparum luciferase reporter growth, 96 h; note: % is set by controls: 0 for no effect and ±100 for the full control effect
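Readout is luminescence from an integrated firefly luciferase in P. falciparum. Red cells, 2% hematocrit and 0.05% parasitemia final, were cultured with compound through two parasite generations (96 hours) at 37 C, 5% CO2.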
HCV inh – blocks hepatitis C virus. Huh7.5.1 HCVcc-Cre infection, luciferase reporter, 44 h. actives 3.4% (n = 340,000). Potency, µM (titrated, usually from 41.8 µM), inactives show at the highest dose activity change, negative = inhibition, most hits filed as inhibitors; note: % is set by controls: 0 for no effect and ±100 for the full control effect
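After 44 h co-culture of compound, cells and HCVcc-Cre (~0.5 moi), substrate is added for 15 min at room temperature and luciferase measured over 15 sec. Cells were seeded at 1,000/well and pre-cultured 4 h.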
Active calls of the source: *; ? = inconclusive; / = not tested or not shown; ! = a repeat was not active; [ ] = dose if it differs, or a comment. Unless noted, calls come from the whole dose curve; as a rule, active = well fitted curve in the direction sought with a large enough effect; inconclusive = small, poorly fitted or top-dose-only effect, or another doubt; inactive = no such curve, though single readings can be large; an effect the other way counts as inactive or inconclusive. Potency is the fitted concentration of half-maximal effect.

SMILES | NS1 function inh | SARS PLP yeast | Pf growth 48h | AMA1-RON2 inh | Pf growth 96h | HCV inh
NC(N)=NN=C(/C=C/c1ccc([N+](=O)[O-])o1)/C=C/c1ccc([N+](=O)[O-])o1 | / | / | 2.39µM* | / | 3.01µM* | /
c1ccc2c(c1)CNc1ccccc1-2 | / | / | / | -7.3% | / | -10.8%
CCNC(=O)NC(=O)C(C)Sc1nc2ccccc2c(=O)n1-c1cccnc1 (stereo not drawn) | 1.2% | -3.8% | 1.04µM* | 5.0% | 0.928µM* | 12.2%
COc1ccc(NC(=O)CSc2nc3c(c(=O)n2-c2ccc(F)cc2)SCC3)cc1 | -0.8% | -0.4% | -22.2% | -4.1% | 10.4µM* | 4.5%
CCC(C)NC(=O)c1ccc2nc(-c3ccc(OC)c(OC)c3)c(-c3ccc(OC)c(OC)c3)nc2c1 (stereo not drawn) | 0.2% | 0.8% | 2.94µM* | 0.0% | 13.1µM* | -3.5%
CCOCCn1c(N2CCCC2)nc2c1c(=O)[nH]c(=O)n2C | -21.4% | -6.0% | 41.8% | 12.1% | ? | 4.8%
Cn1c(N)c(C(=O)COC(=O)C2(c3ccc(F)cc3)CCCC2)c(=O)n(C)c1=O | -32.9% | -6.3% | 4.15µM* | 17.3% | 2.33µM* | ?
CC(=O)Nc1ccc(S(=O)(=O)N2CCN=C2c2ccccc2)cc1 | -24.7% | 2.2% | -19.0% | -3.4% | 14.7µM* | -3.0%
Fc1ccc2nc(C3CCCCN3Cc3nc(CC4CC4)no3)[nH]c2c1 (stereo not drawn) | 1.7% | 0.2% | ? | 8.9% | 0.4% | 3.8%
Cc1cc(C)c(C(=O)c2ccc(C(=O)NC(C)(C)C)cc2)c(C)c1 | -58.6% | -2.3% | / | 9.5% | 3.29µM* | ?
CCOc1ccc2[nH]c(=O)c(CN(CCCN3CCOCC3)C(=O)Nc3ccc(F)cc3)cc2c1 | / | / | / | -2.7% | / | -1.3%
COc1ccc([C@@H]2[C@@H]3C(=O)N(C(C)(C)C)C(=O)[C@@H]3[C@]3(Cc4ccc(Cl)cc4)C(=O)N(c4cccc(Br)c4)C(=O)N23)cc1 | 4.6% | 5.7% | ? | -3.8% | ? | 9.6%
COc1ccc(NC(=O)CSc2nc3ccccc3c(=O)n2CCCN2CCOCC2)c(OC)c1 | 4.8% | 0.7% | ? | -2.3% | ? | -2.4%
COc1ccc(C)cc1S(=O)(=O)N1CCN(C(=O)c2ncoc2-c2cccc(C)c2)CC1 | -1.2% | 4.1% | 0.7% | -5.9% | 0.928µM* | 8.1%
O=C(C1CCC(CNS(=O)(=O)c2cccs2)CC1)N1CCCCC1 (stereo not drawn) | -2.8% | -6.7% | / | -5.2% | -5.2% | -4.8%
COc1ccccc1NC(=O)Cn1nnc(-c2ccccc2NS(=O)(=O)c2ccccc2)n1 | -3.2% | 6.3% | ? | -3.8% | -22.5% | ?
c1cncc(-c2nc(NCCCn3ccnc3)c3ccccc3n2)c1 | 1.5% | 3.0% | -16.1% | ? | ? | ?
COCCNC(=O)CN1CCC(NC(=O)Nc2ccc(C(F)(F)F)cc2)CC1 | -16.9% | -5.9% | -9.1% | -7.0% | -101.1% | 11.2µM*!
CCOC(=O)c1cc(NC(=O)Cc2ccc(S(=O)(=O)N3CCOCC3)s2)cc(C(=O)OCC)c1 | / | -9.5% | 10.4µM* | 5.5% | 5.22µM* | ?
CCOC(=O)/C(=N/Nc1ccccc1)c1csc(Nc2ccccc2)n1 | 14.1% | -6.4% | / | -11.8% | ? | ?
COc1ccccc1CNC(=O)[C@@H](NC(=O)C1CCN(C(=O)[C@@H]2CCCN2C(=O)OC(C)(C)C)CC1)C(C)C | -5.8% | -5.4% | ? | 13.1% | ? | 40.4%
Cc1onc(-c2c(Cl)cccc2Cl)c1COC(=O)c1ccc(Cl)cc1 | 3.2% | -1.1% | ? | 8.2% | 13.1µM* | ?
CN(CCCCCCCCC(=O)/C=N/O)Cc1ccccc1 | 0.4% | -5.5% | / | -0.8% | 2.62µM* | 9.7%
Cc1onc(-c2ccccc2)c1C(=O)N1CCCN2C(=O)c3ccccc3C21 (stereo not drawn) | -0.2% | -0.9% | ? | 2.5% | 10.4µM* | 13.7%
COc1ccccc1NC(=O)CSc1nc2sc(C)c(C)c2c(=O)n1C | -3.6% | 7.2% | -1.4% | 9.1% | ? | 10µM*
SMILES | NS1 function inh | SARS PLP yeast | Pf growth 48h | AMA1-RON2 inh | Pf growth 96h | HCV inh
CCOc1ccc(NC(=O)Cn2nnc(-c3ccccc3NC(=O)CC)n2)cc1 | 3.8% | 4.9% | -22.0% | 1.8% | 24.0% | -27.4%
Cc1cccc(C)c1N=C1SC(CC(=O)Nc2c(C)cccc2C)C(=O)N1CCc1ccccn1 (stereo not drawn) | -19.9% | 2.1% | 9.28µM* | 1.3% | 9.28µM* | 4.2%
COC(=O)CNc1nc(Cl)nc(NC2CCCCC2)n1 | -12.0% | 0.9% | 45.0% | 31.4% | 5.22µM* | -6.9%
COc1ccc(CCNC(=O)c2cc3c(=O)n4ccccc4nc3n(CCN3CCOCC3)c2=N)cc1 | 8.4% | 16.7% | ? | 2.4% | ? | ?
COc1ccc(-n2cnnc2SCC(=O)Nc2cccnc2Cl)cc1 | -1.6% | 0.3% | -2.8% | -11.7% | -2.8% | 2.1%
COc1ccccc1N1CCN(C(=S)Nc2ccc3nc(N4CCOCC4)cc(C)c3c2)CC1 | / | -0.7% | ? | 23.9% | ? | 3.55µM*
Cc1cccc(-c2cc(C(=O)N3CCCc4ccccc43)c3ccccc3n2)c1 | 14.6% | -21.5% | 8.28µM* | -23.0% | ? | 11.8%
O=C(CSc1nc2c(c(C(F)(F)F)n1)CCc1ccccc1-2)NCc1ccccc1 | 5.8% | ? | -11.0% | 2.3% | 21.1% | -4.8%
O=C(NCc1cccs1)c1ccc(-c2ccc(F)c(F)c2)c2ccoc12 | / | / | / | 12.7% | / | /
Cc1cccc(NC(=O)C2CCN(C(=O)c3ccccc3C)CC2)n1 | / | 0.4% | -1.4% | -9.5% | -20.7% | -6.8%
Cc1cccc(C(C)C)c1NC(=O)c1cccnc1 | 3.0% | 1.6% | 14.5% | -14.7% | 11.7µM* | 2.4%
N/C(=N\OC(=O)c1ccc(Cl)cc1)c1ccc(Cl)cc1 | 3.3% | -94.2% | ? | 6.5% | 2.62µM* | 0.0%
Cc1cccc(-n2nc(C(=O)c3ccco3)cc(-c3nc4ccccc4[nH]3)c2=N)c1 | 11.7% | 3.0% | ? | 34.1% | ? | ?
O=C1NC(CCO)C(=O)NC1CCO (stereo not drawn) | / | / | / | -8.9% | / | -6.6%
O=C(O)CSc1nc2c(c(C(F)(F)F)n1)CCc1ccccc1-2 | / | -0.6% | 11.0% | -11.5% | 33.0% | -9.0%
